A short description of assay [1]: Primary qHTS for small molecule stabilizers of the endoplasmic reticulum resident proteome: Secreted ER Calcium Modulated Protein (SERCaMP) assay (AID 1508630). Further: on the % scale 0 is the no-effect control and ±100 the full control effect. In a few lines: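 The SH-SY5Y reporter protocol was run at 3 concentrations up to 38.3 uM (primary) or 11 concentrations (follow-up): 16 h compound, 100 nM thapsigargin for 4 h, then extracellular luciferase luminescence.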
A general note: In qHTS, concentration-response curves come from the screen itself.

Assay [2] deals with Cytochrome P450 2D6 (Homo sapiens) (UniProt P10635). In words: Cytochrome P450 family 2 subfamily D member 6 (CYP2D6) small molecule antagonists: luciferase biochemical (cell-free) qHTS assay (AID 1645840; active means well fitted curve in the direction sought with a large enough effect in the repeat runs; an effect the other way counts as inactive or inconclusive; further: potency means the concentration at half of the fitted maximal effect; nearly all actives have a fitted effect of over 55% in size). In a few lines:
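P450-Glo CYP2D6 system: proluciferin substrate converted by enzyme to luciferin, read by luminescence proportional to activity. Enzyme-substrate mix with compound 10 min at room temperature, then NADPH regeneration 1 h before detection reagent.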

Assay [3] addresses Cytochrome P450 2C9 (Homo sapiens) (UniProt P11712). Put plainly: Cytochrome P450 family 2 subfamily C member 9 (CYP2C9) small molecule antagonists: luciferase biochemical (cell-free) qHTS assay (AID 1645842; active means well fitted curve in the direction sought with a large enough effect in the repeat runs; an effect the other way counts as inactive or inconclusive; further: potency means the concentration at half of the fitted maximal effect; nearly all actives have a fitted effect of over 55% in size). In a few lines: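 P450-Glo CYP2C9 system: proluciferin substrate with enzyme in mix containing 0.4% BSA, 10 min at room temperature, then NADPH regeneration solution added and incubated 1 h at 37C. Detection reagent stopped reaction; luminescence read after 20 min as RLU.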

In assay [4] the target is Calcium and integrin-binding protein 1 (Homo sapiens) (UniProt Q99828). In words: Primary qHTS for Identification of Calcium Integrin Binding Protein 1 (CIB1) Competitor (AID 1508620). Further: top concentration of the series differs between compounds; on the % scale 0 is the no-effect control and ±100 the full control effect. In a few lines: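 Fluorescence polarization competition: GST-tagged CIB1 (1 uM final) preincubated with compound 15 min at room temperature, then FITC-labelled alphaIIb peptide (100 nM final) added. After 15 min at room temperature, polarization read at Ex 480/Em 540.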

Assay [5] is described as follows: Cell Viability qHTS for small molecule stabilizers of the endoplasmic reticulum resident proteome (AID 1508629).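 Further: human SH-SY5Y neuroblastoma cells carrying the GLuc-SERCaMP reporter; compound exposure about 46 h in total before the viability read; on the % scale 0 is the no-effect control and ±100 the full control effect.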 To be noted: cell viability counter-screen, 100 nM thapsigargin for final 4 h.
The nature of assay [6]: Counterscreen qHTS for small molecule stabilizers of the endoplasmic reticulum resident proteome: GLuc-NoTag assay (AID 1508627).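 Further: series mostly up to about 76 µM; 0% = thapsigargin alone and -100% = DMSO vehicle control.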 In a few lines: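 Counterscreen line: SH-SY5Y-GLuc-NoTag. Seed, 5 h; compound, 19 h; thapsigargin 100 nM, 4 h; 37C/5% CO2. Readout: secreted GLuc luminescence, coelenterazine 0.07x final, no lysis.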
In general terms: A counterscreen serves to expose hits that act by an unwanted route or on another target.

The nature of assay [7]: Confirmatory qHTS for small molecule stabilizers of the endoplasmic reticulum resident proteome: Secreted ER Calcium Modulated Protein (SERCaMP) assay (AID 1508628). Further: nearly all actives have a fitted effect of over 40% in size. Further: potency means the concentration at half of the fitted maximal effect. In a few lines:
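Reporter secretion upon ER calcium depletion (100 nM thapsigargin, 4 h, 37C) is measured as medium luminescence with coelenterazine, after 16 h compound pretreatment of SH-SY5Y-GLuc-SERCaMP cells; primary at three concentrations up to 38.3 uM, follow-up at 11 (up to 76.6 uM).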

Molecules are shown by their SMILES. Where “and” joins values, the source holds several entries; their conditions need not be identical. Equal entries are not always repeated. Inconclusive results are not listed. A structure can be active in one record and inactive in another. Calls of active or inactive are those of the source. Unless noted, the call rests on the fitted dose curve; in most records, active means well fitted curve in the direction sought with a large enough effect; inconclusive means small, poorly fitted or top-dose-only effect, or another doubt; inactive means no such curve, though single readings can be large; an effect the other way counts as inactive or inconclusive.

Calcium and integrin-binding protein 1 (Homo sapiens), sequence (Q99828 whole entry, looked up): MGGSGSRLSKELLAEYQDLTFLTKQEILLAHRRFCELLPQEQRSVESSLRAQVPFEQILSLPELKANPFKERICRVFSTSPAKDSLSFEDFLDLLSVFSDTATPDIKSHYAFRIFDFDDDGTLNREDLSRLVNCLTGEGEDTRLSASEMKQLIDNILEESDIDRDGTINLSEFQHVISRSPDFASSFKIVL
Cytochrome P450 2C9 (Homo sapiens), sequence (P11712 whole entry, looked up): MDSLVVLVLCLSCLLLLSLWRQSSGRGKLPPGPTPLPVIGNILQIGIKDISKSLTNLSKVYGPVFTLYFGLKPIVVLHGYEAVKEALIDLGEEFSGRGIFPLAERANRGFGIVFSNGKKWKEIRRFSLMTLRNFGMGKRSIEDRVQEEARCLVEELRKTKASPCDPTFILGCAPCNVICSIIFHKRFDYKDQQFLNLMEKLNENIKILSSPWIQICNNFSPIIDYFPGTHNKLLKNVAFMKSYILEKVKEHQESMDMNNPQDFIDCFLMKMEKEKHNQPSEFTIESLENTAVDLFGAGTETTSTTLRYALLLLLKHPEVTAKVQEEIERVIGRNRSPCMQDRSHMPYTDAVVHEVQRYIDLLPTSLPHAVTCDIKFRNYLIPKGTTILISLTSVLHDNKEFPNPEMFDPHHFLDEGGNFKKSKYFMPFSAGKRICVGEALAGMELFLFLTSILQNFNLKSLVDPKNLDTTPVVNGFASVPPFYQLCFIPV
Cytochrome P450 2D6 (Homo sapiens), sequence (P10635 whole entry, looked up): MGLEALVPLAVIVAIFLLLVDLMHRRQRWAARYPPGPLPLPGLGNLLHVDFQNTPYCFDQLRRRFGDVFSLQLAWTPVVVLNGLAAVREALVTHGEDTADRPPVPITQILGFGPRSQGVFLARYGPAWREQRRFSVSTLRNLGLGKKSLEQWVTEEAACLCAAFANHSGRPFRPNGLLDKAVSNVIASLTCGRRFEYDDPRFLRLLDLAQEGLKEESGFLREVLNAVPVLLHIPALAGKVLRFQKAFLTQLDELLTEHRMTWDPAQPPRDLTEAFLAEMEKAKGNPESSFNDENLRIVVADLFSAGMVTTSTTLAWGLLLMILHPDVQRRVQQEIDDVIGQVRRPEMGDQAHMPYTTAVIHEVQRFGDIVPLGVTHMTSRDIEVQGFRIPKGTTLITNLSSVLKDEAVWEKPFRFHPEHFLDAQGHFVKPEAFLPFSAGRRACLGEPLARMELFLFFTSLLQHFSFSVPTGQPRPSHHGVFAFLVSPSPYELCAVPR

`O=C(O)c1c(Cl)c(Cl)c(Cl)c(Cl)c1-c1c2cc(I)c(=O)c(I)c-2oc2c(I)c(O)c(I)cc12`: the Potency result in assay [1] is “inactive”. The Potency in assay [2] was 4.25 µM (active); in assay [3], 10.7 µM (active).
Regarding `O=c1cc(-c2ccccc2)oc2cc(O)c(O)c(O)c12`, in assay [1], the Potency entry is “inactive”.
With `Cc1ccc(C(=O)Nc2cccc(C(F)(F)F)c2)cc1Nc1nc(-c2cccnc2)nc2c1cnn2C`, the Potency result in assay [4] and in assay [1] was “inactive” throughout.
Take `Nc1ncnc2ccccc12`: the Potency entry in assay [4] was “inactive”.
On to `Nc1ncnc2c1ncn2[C@@H]1O[C@H](CO)C[C@@H]1O`, for which the Potency entry in assay [4] is “inactive”. Further, the max response in assay [5] is 15.2% (inactive).
For `Cc1ccc(/C=N/NC(=O)c2ccccc2Oc2ccccc2)o1`, the Potency entry in assay [4] was “inactive”.
Regarding `CC(=O)Nc1ccc([C@H](C)C(=O)Nc2ncc(C(C)C)s2)cc1`, the Potency result in assay [4] and in assay [1] was “inactive” throughout.
On to `CC[C@H]1OC(=O)[C@H](C)[C@@H](O[C@H]2C[C@@](C)(OC)[C@@H](O)[C@H](C)O2)[C@H](C)[C@@H](O[C@@H]2O[C@H](C)C[C@H](N(C)C)[C@@H]2O)[C@](C)(O)C[C@@H](C)CN(C)[C@H](C)[C@@H](O)[C@]1(C)O`, for which the Potency result in assay [4], in assay [6] and in assay [1] was “inactive” each time.
As to `CC1=C(/C=C/C(C)=C/C=C/C(C)=C/C(=O)Nc2ccc(O)cc2)C(C)(C)CCC1`, the Potency result in assay [4], in assay [6] and in assay [1] was “inactive” each time. Further, the Potency entry in assay [7] was “inactive and 31.6 µM (active)”; in assay [3], 2.75 µM (active). Besides, the max response in assay [5] was 14.9% (inactive).
In the case of `CC=CCC=CCCC(=O)[C@H]1O[C@@H]1C(N)=O`, the Potency result in assay [4] was “inactive”.
For `CN(C)Cc1ccc(-c2nc3cccc4c3n2CCNC4=O)cc1`, the Potency result in assay [4] is “inactive”.
For `CC=C(C)C(=O)O[C@H]1C(C)=C[C@]23C(=O)[C@@H](C=C(CO)[C@@H](O)[C@]12O)[C@H]1[C@@H](C[C@H]3C)C1(C)C`, the Potency entry in assay [4] and in assay [1] was “inactive” each time.

The values are drawn from PubChem BioAssay (NCATS).
